This note sets out measurements from ChEMBL document CHEMBL4513216, “Probing the Open Global Health Chemical Diversity Library for Multistage-Active Starting Points for Next-Generation Antimalarials” (ACS Infect Dis, 2020).

The whole screen tested about 69,000 compounds, of which about 8,600 (12%) showed an effect of 50% or more. Shown is part of a subset that was picked to be rich in strong results.

This assay deals with Plasmodium berghei. As to the kind of experiment: Screen against P. berghei liver stage (PbLuc), transformed with Luciferase, at 10uM. It counts as functional, HepG2. The settings on record: tested at 10 uM.
Regarding `CN(Cc1ccsc1)C(=O)CS(=O)(=O)Cc1ccc(Cl)c(Cl)c1`, the INHIBITION is given as 9.32%.
In the case of `CCOc1cc(CN2CCCC2)ccc1Oc1cccc(C#N)n1` it was 47.6%; in that of `Cc1ccc2c(c1)OCCCC2NCc1nnc2n1CCCCC2` (configuration not stated), -14.2%; in that of `Cn1cnnc1C1CCN(C(=O)CCOc2ccc(Cl)cc2)CC1`, 11.9%.
In the case of `CN(C)S(=O)(=O)c1ccc(CNC(=O)c2cn3c(n2)CNCC3)cc1`, the INHIBITION is 39.9%.
As for `c1cncc(CN2CCc3ncnc(C4CCOC4)c3CC2)c1` (configuration not stated), the figure is 30.7%; as for `N#Cc1ccc(C(=O)N2C[C@H](OCc3cccnc3)[C@H]3COC[C@H]32)cc1`, -5.31%; as for `O=C1COC2(COCCN(c3ccccn3)C2)CN1c1cccc(F)c1` (configuration not stated), 31.2%.
`Cc1ccc(N2CC[C@@H]3CN(Cc4cccc(C)n4)C[C@@H]3C2)nn1`: the INHIBITION came to -2.41%.
As for `COC(=O)c1cccc(CN(C)C(C)c2ccccn2)c1` (configuration not stated), the figure is 14.8%; as for `COCCn1ccc2ccc(C(=O)N3CCN(C(C)=O)CC3)cc21`, 10.5%; as for `O=C1COc2cc(C(=O)N3CCCC(n4cccn4)C3)ccc2N1` (configuration not stated), -24.2%.
In the case of `Cc1ccc(CCN[C@@H]2c3ccccc3C3(CCNCC3)[C@H]2O)s1` it was 54.4%; in that of `COCc1cccc(S(=O)(=O)Nc2ncc(C)s2)c1`, 14.2%.
In the case of `O=C(NC1CCN(C(=O)C2CCCCC2)C1)c1ccncc1Cl` (configuration not stated) it was 14.1%.
On to `Cc1nc(CN2CCC(N(C)Cc3nnc(C4CC4)n3C)C2)cs1` (configuration not stated), for which the INHIBITION was 7.12%.
With `CCCC(=O)NCC(Cc1cccc(F)c1)N1CCCC1=O` (configuration not stated), the INHIBITION came to 8.31%.
As for `CCCc1nnsc1C(=O)N1CCN(CC(C)O)CC1` (configuration not stated), the figure is 51.7%.
On to `Cn1ccc(NCc2cc3cc(F)ccc3o2)n1`, for which the INHIBITION turned out to be -18%.
In the case of `c1ccc(C2CCCN(c3ncnc4c3CCNC4)CC2)cc1` (configuration not stated) it was 83.9%.
As for `CC(C)(C)c1ccc(-c2n[nH]c3c2CN(CC2CCOC2)CC3)cc1` (configuration not stated), the figure is 44.3%; as for `Cc1cc(C)c2ncn(CCC(C)O)c(=O)c2c1` (configuration not stated), 6.28%; as for `COc1ccc(CN2CC(O)CN(C(=O)C3CCC3)CC2=O)cc1` (configuration not stated), 41.1%.
As for `Cc1ccc(N2CCO[C@H]3[C@H](OCC(=O)N4CCCC4)CC[C@@H]32)cc1`, the figure is -2.03%; as for `COc1ccccc1N1CCN(C(=O)CCn2ccc(C)n2)CC1(C)C`, 8.48%.
Turning to `Cn1cc(CC(=O)N2CCC(Nc3cccnn3)CC2)c2ccccc21`, the INHIBITION came to 66.8%.
For the compound `CCc1nc(C2CCCN2C(=O)Cc2cccs2)no1` (configuration not stated), the INHIBITION came to 5.9%.
In the case of `CCN(CC)S(=O)(=O)N(C)Cc1ccncc1` it was 69.7%; in that of `Cc1ncnc2c1CCN(C(=O)c1ccnnc1)CC2`, 60.1%.
As for `CCc1noc(C(C)N2CCCN(Cc3noc(C4CC4)n3)CC2)n1` (configuration not stated), the figure is 15.7%; as for `CCc1nnc2n1CCN(CC(O)c1ccc3c(c1)OCCO3)C2` (configuration not stated), 22.333%.
In the case of `CC(C)C1=NOC2(CCN(C(=O)C3CCCC3)CC2)C1` it was 20.9%.
